Sampled rows, rich in hits. Any-hit rate of the full collection: about 4.1%.
DAX1 inh-1: blocks DAX1 repression of SF-1 activated StAR promoter. AID 652010. HEK293T StAR-luciferase reporter, SF-1/DAX-1 repression relief. 370,000 tested, 1.1% active. inhibition, % at 6.8 µM;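 active means inhibition above the mean over all tested compounds plus 3 SD, cut at about 3.6% in these data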;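 further: 0% = DAX-1 cells with DMSO and 100% = cells lacking DAX-1 with DMSO; higher inhibition means more luminescence from relief of DAX-1 repression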
DAX1 inh-2: inhibits human nuclear receptor DAX1; P51843; HEK293 Gal4-DAX1 luciferase reporter, luminescence; inhibition, % at 6.75 µM; 340,000 tested, 0.99% active; AID 504766;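 active means inhibition above the mean over all tested compounds plus 3 SD, cut at about 4.2% in these data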;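 further: 0% = DAX1-transfected cells with DMSO and 100% = empty-vector control cells with DMSO; inhibition shows as a rise in luminescence from relieved DAX1 repression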
Target sequence (P51843 207-470 limits assumed): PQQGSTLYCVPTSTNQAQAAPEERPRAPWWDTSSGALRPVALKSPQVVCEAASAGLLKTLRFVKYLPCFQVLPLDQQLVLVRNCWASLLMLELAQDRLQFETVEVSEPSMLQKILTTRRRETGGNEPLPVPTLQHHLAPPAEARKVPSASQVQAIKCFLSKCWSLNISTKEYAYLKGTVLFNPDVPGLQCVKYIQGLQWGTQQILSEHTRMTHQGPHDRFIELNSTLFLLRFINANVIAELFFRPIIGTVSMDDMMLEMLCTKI
hgDAF12 agonist: hgDAF-12 agonism, primary luciferase screen. HEK293 GAL4-hgDAF12 UAS-luciferase reporter, agonist luminescence; normalized to butyrate control. activation, % at 6.8 µM. 370,000 tested, 1.8% active. AID 687014;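 active means activation above a cutoff set at the mean of all screened compounds plus 3 SD, cut at about 10% in these data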;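 further: 0% = DMSO wells and 100% = sodium butyrate wells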
hcDAF12 agonist: activators of H. contortus DAF-12 nuclear receptor. AID 652067. 370,000 tested, 1.4% active. HEK293 hcDAF-12 lit1-tk-luc reporter, luminescence; 0% DMSO, 100% Δ7-dafachronic acid. activation, % at 6.8 µM;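 active means activation above the mean of all tested compounds plus 3 SD, cut at about 5.5% in these data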;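 further: 100% = response to 3 µM Δ7-dafachronic acid high control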
ssDAF12 agonist: S. stercoralis DAF-12 activation, primary screen. 370,000 tested, 1% active. HEK293 ssDAF-12/GRIP1 lit1-tk-luc reporter, luminescence; % of 3 µM dafachronic acid response. activation, % at 6.8 µM;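 active means activation above the mean over all tested compounds plus 3 SD, cut at about 0.9% in these data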;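 further: 0% = DMSO-only wells and 100% = 3 µM delta7-dafachronic acid wells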
hgDAF12 ag: confirmation of H. glycines DAF-12 agonists; shares compounds with hgDAF12 agonist; HEK293 GAL4-hgDAF12 luciferase reporter, agonist mode; percent of butyrate response; activation, % at 6.8 µM; 3,300 tested, 80% active;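 active means mean activation over triplicate wells above the hit cutoff derived from the earlier primary screen, cut at about 11% in these data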;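 further: 0% = DMSO low control and 100% = 2 mM sodium butyrate high control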
LXRb DAF12 ctr: LXR-beta agonism as DAF-12 counter-screen | shares compounds with hgDAF12 agonist | HEK293 Gal4-LXR luciferase reporter, 24 h | activation, % at 6.8 µM | 3,300 tested, under 10 active;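 active means mean activation of the triplicate above a set limit carried over from the primary screen, none filed active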
* marks the source's active call; other numbers are inactive results; x = no result given.

SMILES	DAX1 inh-1	DAX1 inh-2	hgDAF12 agonist	hcDAF12 agonist	ssDAF12 agonist	hgDAF12 ag	LXRb DAF12 ctr
COCCn1c(=NC(=O)C(C)(C)C)sc2cc([N+](=O)[O-])ccc21	0	0	9	0	0	x	x
Cc1cc(C)n2nc(C(=O)OCC(=O)Nc3cc(Cl)ccc3C)nc2n1	2	1	1	-2	-1	x	x
Cc1ccc(F)c(N=Cc2c(O)c3ccccc3oc2=O)c1	0	2	2	-1	-1	x	x
C/C=C/C(=O)N1CCC(C(=O)NC2CCCc3ccccc32)CC1 (configuration not stated)	0	x	1	-1	-1	x	x
CCCN1C(=O)c2cc(C(=O)NC3CCCCCC3)ccc2C1O (configuration not stated)	3.8*	2	18*	3	0	14*	1
O=C(NC(=S)Nc1ccc2c(c1)OCCO2)c1cccc(Br)c1	3	2	14*	5	0	19*	1
CC(C)(C)S(=O)N1Cc2cc(C(=O)N3CCc4ccccc4C3)nc(-c3cccc(-c4cccnc4)c3)c2[C@@H]1CCO (some centres not stated)	1	x	-2	-1	-1	x	x
Cc1ccc(-c2nc3ccccc3c(=O)n2N)cc1	1	0	3	4	1	x	x
CN(Cc1ccccc1)C(=O)CCn1c(=O)c2cccn2c2cccnc21	0	1	0	-1	-1	x	x
COc1ccc(-c2noc(C3CCCN(C(=O)Nc4cc(C)cc(C)c4)C3)n2)cc1 (configuration not stated)	1	x	2	2	0	x	x
O=C1c2cccn2CC2Cc3ccccc3N12 (configuration not stated)	x	x	15*	6.5*	0	17*	1
CCCC(=O)Nc1ccc(NC(=O)c2ccccn2)cn1	2	2	13*	3	1.2*	9	0
N/C(=N\OC(=O)COc1ccc(Br)cc1Cl)c1ccncc1	4.0*	2	14*	6.3*	0	16*	1
COc1ccc(C)cc1NC(=O)c1nn(C)cc1Br	-1	0	1	0	-1	x	x
COc1ccccc1/C=C/c1nc(C#N)c(N(C)C)o1	1	4	15*	5.8*	0	14*	1
CCN(c1cccc(C)c1)C(C(=O)Nc1ccc(OC)cc1)c1cc2c(cc1[N+](=O)[O-])OCO2 (configuration not stated)	0	1	0	0	-1	x	x
CCN(CC)CCN(Cc1cc2ccc(C)c(C)c2[nH]c1=O)C(=S)NCc1ccco1	2	-3	-11	-3	-2	x	x
CC(C)(C)c1ccc(C(=O)Nc2ncn[nH]2)cc1	2	1	14*	4	0	13*	1
O=C(OCCN1CCN(C2CN(Cc3cn(Cc4ccc([N+](=O)[O-])cc4)nn3)S(=O)(=O)C2)CC1)c1cc2ccccc2o1 (configuration not stated)	-1	x	-2	1	-1	x	x
Brc1ccc(-c2nnc(-c3cccc(Br)c3)o2)cc1	0	-1	1	-1	-1	x	x
O=[N+]([O-])c1ccc(COn2nnc3ccccc32)cc1	-1	1	2	0	-1	x	x
O=C(COc1cccnc1[N+](=O)[O-])N1CCc2ccccc21	0	0	1	1	0	x	x
CCOC(=O)Nc1nn(-c2ccc(C)cc2)c(=O)c(C#N)c1C	0	0	-1	-2	-2	x	x
CCOc1ccc(-c2nnc(-c3ccccc3)o2)cc1	3	1	14*	6.0*	1	12*	1
O=C(Nc1ccc2c(c1)CCC2)c1cc(F)cc(F)c1	4.1*	2	14*	0	0	13*	0
SMILES	DAX1 inh-1	DAX1 inh-2	hgDAF12 agonist	hcDAF12 agonist	ssDAF12 agonist	hgDAF12 ag	LXRb DAF12 ctr
COc1ccc(S(=O)(=O)Nc2c(NC3CCCCC3)c3ccccc3oc2=O)cc1OC	-1	0	0	1	-1	x	x
COc1ccc(-c2ccc(C(=O)Nc3cccc(F)c3)c3occc23)c(C)c1	3.7*	x	14*	4	0	6	1
C/C(CC(=O)Nc1ccc(Cl)cc1C(F)(F)F)=N\NC(=O)c1cccs1	2	8.6*	14*	5	0	5	0
CC(C)Cc1cc(C(=O)NCc2cccs2)no1	4.3*	3	19*	2	1	13*	0
O=C(Nc1ccc2[nH]ncc2c1)c1cccc(F)c1	1	2	8	0	0	x	x
CCC[C@H]1[C@@H](NCc2cccs2)CC[C@@]23CCCN2C(=O)CCC[C@@H]13	x	x	-3	-2	-1	x	x
COc1ccc(C=NNC(=O)NN=Cc2ccc(OC)c(OC)c2)cc1OC	1	5.0*	13*	3	-1	9	0
Nc1ccc(-c2nc3ccc([N+](=O)[O-])cc3[nH]2)cc1	4.3*	2	16*	2	0	15*	1
O=C(Nc1ccccc1)Nc1n[nH]c2nnc(-c3ccccc3)c(-c3ccccc3)c12	-1	0	3	-2	-1	x	x
Cc1nn(-c2ccc(C(F)(F)F)cn2)c(C)c1Oc1ccccc1O	0	2	-1	-2	-1	x	x
CCCNC(=O)c1cc(-c2ccco2)on1	0	2	47*	4	-1	37*	0
COc1ccc(/C=C/c2nc3ccccc3n2Cc2ccccc2OC)cc1	4.4*	3	16*	5	0	12*	1
C/C(=N\NC(=O)c1ccn(C)n1)c1cccc(NC(=O)c2ccc(C)s2)c1	1	2	14*	1	0	7	0
CCN(C[C@H]1N[C@@](CC)(C(=O)OC)[C@H]2C(=O)N(C)C(=O)[C@@H]12)S(=O)(=O)c1ccc(C(F)(F)F)cc1	0	-1	1	-1	-1	x	x
CC(=O)c1cc2c(cc1NS(=O)(=O)c1ccccc1)OCO2	-1	1	2	-1	-2	x	x
Cc1nc2cc(NCc3ccc(Cl)cc3)ccc2n1C	4	4.7*	14*	4	1.6*	14*	1
Cc1ccc(C(=O)Nc2nnc(-c3ccco3)o2)cc1C	0	0	14*	3	1.1*	6	0
CCC(=O)Nc1nc2cc(OC)ccc2s1	1	4	9	0	-1	x	x
O=C(NNC(=S)Nc1ccccc1)NNC(=S)Nc1ccccc1	0	0	1	0	-1	x	x
Cc1ccc(-c2cc(C(=O)N/N=C/c3c[nH]c4ccccc34)[nH]n2)cc1	-2	-2	14*	0	-1	6	0

Screens as filed in PubChem.
